PubChem BioAssay AID2551 (National Center for Advancing Translational Sciences (NCATS), 2010)
Screen size: about 310,000 compounds; about 17,000 (5.5%) were called active. Entries that show only a call come without a potency. About 11% were inconclusive and are not listed. This is one part of a sample in which actives are shown more often than they occur. Calls follow the shape of the dose curve; as a rule, active = well fitted inhibition curve with a large enough effect; inconclusive = small, poorly fitted or top-dose-only effect, or effect the other way; inactive = no such curve, though single readings can be large or run the other way.

target: Nuclear receptor ROR-gamma (Mus musculus) (UniProt P51450); assay: qHTS for inhibitors of ROR gamma transcriptional activity; conditions: Drosophila S2 Gal4-RORgamma UAS-luciferase reporter, 20 h; series mostly up to 53.6 µM; also: nearly all actives have a fitted effect of over 60% in size
Sequence (P51450 whole entry, looked up, the tested form may be a part): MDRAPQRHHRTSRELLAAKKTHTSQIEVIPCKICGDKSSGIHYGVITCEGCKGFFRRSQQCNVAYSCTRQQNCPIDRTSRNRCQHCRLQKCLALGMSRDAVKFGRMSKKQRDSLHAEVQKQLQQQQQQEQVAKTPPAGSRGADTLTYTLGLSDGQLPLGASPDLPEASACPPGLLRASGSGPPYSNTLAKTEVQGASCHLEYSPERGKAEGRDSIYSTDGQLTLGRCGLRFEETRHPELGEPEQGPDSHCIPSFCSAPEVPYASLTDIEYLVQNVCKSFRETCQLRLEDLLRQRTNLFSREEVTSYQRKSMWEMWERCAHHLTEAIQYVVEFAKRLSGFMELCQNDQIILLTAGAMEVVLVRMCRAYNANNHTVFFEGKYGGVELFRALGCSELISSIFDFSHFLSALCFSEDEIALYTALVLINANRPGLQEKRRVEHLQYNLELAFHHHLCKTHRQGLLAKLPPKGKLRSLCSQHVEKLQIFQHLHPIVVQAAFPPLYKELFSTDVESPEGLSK
Excerpt: NIH Molecular Libraries Probe Production Network [MLPCN] NIH Chemical Genomics Center [NCGC] MLPCN Grant: R03 DA026211-01 Assay Provider: Dan Littman, New York University Assay Overview: The retinoic acid-related orphan receptor (ROR) gamma is a transcription factor that has a central role in the differentiation of Th17 cells, a subset of T helper cells that secrete the inflammatory cytokines IL-17, IL-17F, and IL-22. Th17 cells have been implicated in graft versus host disease, autoimmune disease and asthma. ROR gamma is induced in naive T helper cells in the presence of TGF-beta combined with IL-6, IL-21, or IL-23, and thereafter directs the expression of the Th17 lineage cytokines. To study the mechanism of action of ROR gamma, an insect cell-based assay was screened. This Drosophila Schneider cell line was stably transfected with two vectors: a gene expressing a fusion of the Gal4 DNA binding domain and ROR gamma transactivation domain under the control of the metallothionine promoter and a Photinus luciferase reporter regulated by the Gal4 binding site enhancer, UAS. […] Small molecule inhibitors of ROR gamma activity are detected by a decrease in luciferase reporter activity.
Assay Protocol Summary: For screening, 600 cells in 4 uL/well were dispensed into white solid 1536-well plates (Grenier) using a solenoid-based dispenser. Following transfer of 23 nL compound or DMSO vehicle by a pin tool, the plates were incubated 1 hr at ambient temperature, and 1 uL/well copper sulfate (700 uM final concentration) was added. The plates were centrifuged 15 s at 1000 RPM and incubated 20 hr at ambient temperature. After addition of 1.5 uL Photinus luciferase detection reagent, the plates were incubated 10 min at ambient temperature and then read by an ViewLux (Perkin Elmer) to detect luminescence. Keywords: NIH Roadmap, MLPCN, MLI, MLSMR, qHTS, NCGC, qHTS, nuclear hormone receptor, retinoic acid-related orphan receptor, ROR gamma
Potency is read from the fitted curve at half-maximal effect.

Row | Structure (SMILES) | Potency
1 | CCOc1ccc(-n2c(O)c(/C=N/Nc3nnc(C)c(=O)[nH]3)c3ccccc3c2=O)cc1 | inactive
2 | Cc1ccc(SCCC(=O)NCc2ccccn2)cc1 | 8.91 µM (active)
3 | CN1CCC(OC(=O)COc2ccc(Cl)cc2Cl)CC1 | inactive
4 | O=C(CNC(=O)OCc1ccccc1)NC1CCCCNC1=O (stereo not given) | inactive
5 | Cc1ccc(C)c2[nH]c(=O)c(CN(Cc3cccnc3)C(=S)NCc3ccco3)cc12 | inactive
6 | Oc1c(Br)cccc1/C=N/Nc1c(F)c(F)c(F)c(F)c1F | inactive
7 | COC(=O)CSc1nccc(-c2cccs2)n1 | inactive
8 | O=C(O)CCn1c(O)c(C=C2N=c3ccccc3=N2)sc1=S | 0.794 µM (active)
9 | S=C(NCc1ccc(Cl)cc1)NC1CCCCC1 | 3.55 µM (active)
10 | Cc1ccc(NC(=O)OCCNC(=O)c2ccncc2)cc1 | inactive
11 | Cc1ccc(C)c(NC(=O)c2ccc3nccnc3c2)c1 | inactive
12 | COCCNC(=S)Nc1cc(S(=O)(=O)N2CCOCC2)ccc1N1CCCCC1 | 0.891 µM (active)
13 | O=C(CN1CCN(c2ccccn2)CC1)Nc1ccc(Br)cc1 | inactive
14 | Cc1cc(C(F)F)nn1CC(=O)NC1CCCCCC1 | inactive
15 | Cc1n[nH]c(=O)c2c1nnn2Cc1ccc(F)cc1 | inactive
16 | CC(=O)N1CCN(CC(c2ccccc2)c2ccccc2)CC1 | inactive
17 | COc1ccc(Cc2nc3ccc(C(=O)NCC4CCOCC4)cc3o2)cc1OC | inactive
18 | Cc1nnc(SCC(=O)NCc2ccccc2)s1 | inactive
19 | Cc1ccc(C(=O)Oc2ccc(C(=S)N3CCOCC3)cc2)cc1 | inactive
20 | O=C1Nc2cc(C(=O)N3CCN(c4ccc(F)cc4)CC3)ccc2NC1CSCc1cccc(F)c1 (stereo not given) | inactive
21 | CCOC(=O)c1ccccc1NS(=O)(=O)c1c(C)nc2sccn2c1=O | inactive
22 | O=C(Nc1ccccc1F)c1ccccc1-c1ccccc1 | inactive
23 | CCC1=Nc2cc(C(=O)NCCN3CCCC3)ccc2Sc2ccc(C)cc21 | inactive
24 | C=CCn1c(=S)[nH]c2scc(-c3ccco3)c2c1=O | 1.58 µM (active)

Row | Structure (SMILES) | Potency
25 | CCOc1cc(NC(=O)Nc2ccccc2)c(OCC)cc1NC(=O)CC | inactive
26 | CCc1cc(C(N)=O)c(NC(=O)c2ccc(OC)cc2)s1 | inactive
27 | CCOC(=O)c1c(S(=O)(=O)Nc2ccc(CN3CCC(C)CC3)cc2)c(C)n(C)c1C | inactive
28 | Cc1cnc(C)c(N2CCN(C(=O)C3CCC(=O)N(CCc4cccc(F)c4)C3)CC2)n1 (stereo not given) | inactive
29 | O=C(c1ccco1)N1CCN(Cc2cccc(C(F)(F)F)c2)CC1 | inactive
30 | CCCCNC(=O)C1CCC(=O)N1CCc1ccccc1 (stereo not given) | inactive
31 | Cc1nc2ccccc2n1CC(=O)N/N=C/c1cccs1 | inactive
32 | S=c1[nH]ccn1-c1ccc(Cl)cc1 | 3.55 µM (active)
33 | CCn1c(=O)cc(OCC(=O)NCCCN2CCN(c3cccc(Cl)c3)CC2)c2ccccc21 | inactive
34 | CCOC(=O)c1ccc(NC(=O)c2cccnc2)cc1 | inactive
35 | O=C(NCCO)C(=O)NCC(c1ccc2c(c1)OCO2)N1CCN(c2ccc(F)cc2)CC1 (stereo not given) | inactive
36 | CC(=O)Nc1cccc(OCC(=O)/C=C2\N(C)c3ccccc3C2(C)C)c1 | 7.08 µM (active)
37 | COc1ccc(NC(=S)SC)cc1OC | 20 µM (active)
38 | COC(=O)CN1C(=O)[C@H]2[C@@H](C3CC3)N3C(=O)CN(Cc4ccc(-c5ccccc5)cc4)C(=O)[C@@]3(Cc3ccccc3)[C@H]2C1=O | inactive
39 | O=C(NC(=O)c1ccccc1)Nc1ccccc1O | 7.08 µM (active)
40 | O=C(CCN1C(=O)[C@H]2CC=CC[C@H]2C1=O)NCc1nc(-c2ccccc2)no1 | inactive
41 | O=C(Cc1cccs1)Nc1ccc([N+](=O)[O-])cc1 | inactive
42 | Cc1ccc(C)c2[nH]c(=O)c(CCNC(=O)c3cccs3)cc12 | inactive
43 | O=C(NNC(=S)NCCCN1CCOCC1)c1ccncc1 | inactive
44 | S=C(NCCCc1ccccc1)Nc1ccc(Br)cc1 | 8.91 µM (active)
45 | O=Cc1cn(Cc2ccccc2)nc1-c1cccnc1 | inactive
46 | CCCc1nnc(SCC(=O)Nc2ccc(C(=O)OCC)cc2)o1 | inactive
47 | COc1ccc(N2C(=O)C(Cc3ccccc3)NC2=S)cc1 (stereo not given) | inactive
48 | O=S(=O)(Cc1nnnn1-c1ccc(Br)cc1)c1ccc(F)cc1 | inactive

Row | Structure (SMILES) | Potency
49 | CC1(c2ccc(Cl)cc2)NC(=O)N(CC(=O)c2ccc3c(c2)OCO3)C1=O (stereo not given) | inactive
50 | O=C(CN1C(=O)C2C3CCC(C3)C2C1=O)Oc1ccc2ccccc2c1 (stereo not given) | inactive
51 | O=C(NNC1=NCCC1)c1cccc(S(=O)(=O)N2CCCCC2)c1 | 12.6 µM (active)
52 | COc1cccc(C(O)c2nc3ccccc3n2C)c1 (stereo not given) | inactive
53 | O=C(Nc1nn(Cc2ccccc2F)cc1Br)c1cccs1 | inactive
54 | CCOC(=O)c1cccc(NC(=O)CN2C(=O)C3CC=CCC3C2=O)c1 (stereo not given) | inactive
55 | CSc1ccc(S(=O)(=O)N2CCC(C(=O)NCc3ccncc3)CC2)cc1 | inactive
56 | CCC(=O)Nc1nc2ccccc2n1Cc1ccccc1C | 2 µM (active)
57 | S=c1[nH]nc(-c2ccncc2)n1/N=C/c1ccccc1Cl | inactive
58 | CCOC(=O)c1c(NC(=O)c2ccc(Br)o2)sc2c1CCCC2 | inactive
59 | COC(=O)c1ccccc1NC(=O)c1cncc(Br)c1 | inactive
60 | CC(C)CC(=O)Nc1nnc(S(=O)(=O)N(C)c2ccc(Cl)cc2)s1 | inactive
61 | CN1CCN(c2ccccc2NC(=O)COc2ccc(C3CCCCC3)cc2)CC1 | inactive
62 | O=c1ccc2cc(S(=O)(=O)NCCCc3ccccc3)ccc2[nH]1 | inactive
63 | COc1cc(/C=N/O)cc(Br)c1OS(=O)(=O)c1ccc(C)cc1 | 14.1 µM (active)
64 | CCCc1[nH]nc2c1C(c1ccc(Br)s1)C(C#N)=C(N)O2 (stereo not given) | 12.6 µM (active)
65 | Cc1cccc(C(=O)Nc2ccccc2C(=O)NCc2cccnc2)c1 | inactive
66 | Cc1nnc(SCC(N)=O)n1CC1CCCO1 (stereo not given) | inactive
67 | COc1ccc(N2CCN(C3CCCCC3NS(=O)(=O)c3ccccc3)CC2)cc1 (stereo not given) | inactive
68 | COc1cc(S(=O)(=O)N2CCN=C2c2ccccc2)ccc1Cl | inactive
69 | CN(C)CCN(C(=O)C1=COCCO1)c1nc2ccc(Cl)cc2s1 | inactive
70 | Cc1cccc2c1cnn2C(=O)CCC(=O)NC1CCCCC1 | inactive
